Data from PubChem BioAssay (NCATS).
Several values for one entry are separate records, joined by “and”; a condition that tells them apart may be missing. Identical values can stand only once. Results filed as inconclusive are left out. Activity calls are given as the source filed them. Unless noted, the call rests on the fitted dose curve; in most records, active means well fitted curve in the direction sought with a large enough effect; inconclusive means small, poorly fitted or top-dose-only effect, or another doubt; inactive means no such curve, though single readings can be large; an effect the other way counts as inactive or inconclusive.

Tests used:
[1] = Cell Viability - BJ (AID 421; calls by dose curve;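 further: potency means the concentration at half of the fitted maximal effect; cells exposed to compound for 40 hours at 37 °C before readout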); conditions: BJ fibroblast viability, qHTS
Procedure, shortened: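 Cytotoxicity in human BJ foreskin fibroblasts is scored as loss of cellular ATP after a 40-hour exposure, measured by luciferase luminescence. Controls are DMSO and 100 uM tamoxifen.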

[2] = Cell Viability - HepG2 (AID 433; calls by dose curve;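 further: potency means the concentration at half of the fitted maximal effect; cells exposed to compound for 40 hours; potency for ATP loss meaning cytotoxicity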); conditions: qHTS
Procedure, shortened: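 HepG2 hepatocellular carcinoma cells (1500/well) were treated with compounds for 40 h at 37 °C in complete medium; intracellular ATP was read by CellTiter-Glo luminescence. Data were normalized to DMSO and 100 uM tamoxifen, and AC50 came from Hill fits.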

[3] = Cell Viability - Mesenchymal (AID 546); conditions: mesenchymal cells viability, qHTS; activity change, negative = cytotoxicity: at 91.7 µM (top of the series);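 further: cells exposed to compound for 40 hours before reading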
Procedure, shortened: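 AC50 values reflect the drop in intracellular ATP in a human kidney mesenchymal line derived from normal glomeruli. Treatment lasts 40 hr at 37 °C in complete medium, and the signal comes from CellTiter-Glo luminescence.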

[4] = Cellular Toxicity (caspase-3) Jurkat (AID 655); conditions: Jurkat caspase-3 activation, luminescence; caspase-3 activation: at 92.2 µM (top of the series), DMSO = 0%, tamoxifen = 100%;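 further: cells exposed to compound for 16 h at 37 °C before reading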
Procedure, shortened: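 Jurkat cells (5000/well) in complete medium were treated with compounds for 16 hr at 37 °C, then Caspase-Glo 3/7 luminescence was read after 20 min at room temperature. Data normalized to DMSO (basal) and 100 uM tamoxifen (100%); AC50 from Hill fit.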

[5] = Cell Viability - LYMP1-002 - Assay at 16 hr (AID 948); conditions: LYMP1-002 lymphoblastoid cell viability; series mostly up to 92.2 µM;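 further: 0% = DMSO alone and full effect = 92 µM tetraoctylammonium bromide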
Procedure, shortened: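 Human lymphoblastoid cells (LYMP1-002), 2500/well, were preincubated 5 hr at 37 C, then exposed to compounds for 16 hr at 37 C in complete medium. Cellular ATP was read by CellTiter-Glo luminescence after 30 min at room temperature; AC50 from Hill fits.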

[6] = MultiTox-Fluor Cytotoxicity Assay - LYMP1-002 - Live Cells (AID 955); conditions: LYMP1-002 lymphoblastoid live-cell protease fluorescence viability; series mostly up to 46.1 µM; further: on the % scale 0 is the no-effect control and ±100 the full control effect
Procedure, shortened: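 Cytotoxicity in the human lymphoblastoid line LYMP1-002 is measured as loss of live-cell protease activity after 16 h treatment in complete culture medium. AC50 is derived from Hill-equation fits of qHTS concentration-response data.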

[7] = Cell Viability - LYMP2-003 (AID 965); conditions: LYMP2-003 lymphoblastoid cell viability; series mostly up to 92.2 µM;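 further: cells exposed to compounds for 24 h before reading; 0% = DMSO only and full effect = 92 µM tetraoctylammonium bromide; nearly all actives have a fitted effect of over 50% in size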
Procedure, shortened: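 Human lymphoblastoid cells (2500/well) were pre-incubated 5 hr at 37 C, then exposed to compounds over a concentration range for 24 hr at 37 C. Intracellular ATP was read by CellTiter-Glo luminescence; AC50 came from Hill-equation fits.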

[8] = Cell Viability - LYMP2-011 (AID 969); conditions: LYMP2-011 lymphoblastoid cells viability; series mostly up to 92.2 µM;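 further: 0% = DMSO only and full inhibition = 92 µM tetraoctylammonium bromide; nearly all actives have a fitted effect of over 60% in size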
Procedure, shortened: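 Acute toxicity is scored as a concentration-dependent drop in intracellular ATP of a human lymphoblastoid line after 24 hr treatment. Values are AC50s modeled with the Hill equation.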

[9] = Cell Viability - LYMP2-013 (AID 970); conditions: LYMP2-013 lymphoblastoid cells viability; series mostly up to 92.2 µM;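 further: 0% = DMSO only and full inhibition = tetraoctylammonium bromide control; nearly all actives have a fitted effect of over 55% in size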
Procedure, shortened: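 Acute toxicity was measured in human lymphoblastoid cells (2500/well) exposed to compound titrations for 24 hr, with ATP luminescence (CellTiter-Glo) as read-out and AC50 fitted by Hill equation.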

[10] = Cell Viability - LYMP2-023 (AID 975); conditions: LYMP2-023 lymphoblastoid cell viability; series mostly up to 92.2 µM;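 further: cellular ATP measured by luciferase luminescence as viability proxy; plate controls were DMSO only for no effect and 92 µM tetraoctylammonium bromide control for full effect; nearly all actives have a fitted effect of over 55% in size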
Procedure, shortened: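 Concentration-dependent drop in intracellular ATP measures acute cytotoxicity in a human lymphoblastoid line treated for 24 hours in complete culture medium. AC50 values are taken from Hill-equation fits of qHTS data.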

[11] = Cell Viability - LYMP2-002 (AID 977); conditions: LYMP2-002 lymphoblastoid cell viability, qHTS; series mostly up to 92.2 µM;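 further: compound exposure lasted 24 h at 37 °C; plate controls were DMSO only for no effect and 92 µM tetraoctylammonium bromide for full effect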
Procedure, shortened: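 Cytotoxicity is scored as concentration-dependent loss of cellular ATP in a human lymphoblastoid line after 24 hr compound treatment at 37 C. AC50 is obtained by modelling concentration-response data with the Hill equation.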

[12] = Cell Viability - LYMP2-006 (AID 978); conditions: LYMP2-006 lymphoblastoid cell viability, qHTS; series mostly up to 92.2 µM; further: on the % scale 0 is the no-effect control and ±100 the full control effect; nearly all actives have a fitted effect of over 60% in size
Procedure, shortened: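 Human lymphoblastoid cells, 2500 per well, were preincubated 5 hr at 37 C, then exposed to compounds for 24 hr at 37 C in complete medium. Viability was read as intracellular ATP by CellTiter-Glo luminescence; AC50 from Hill-equation fits of qHTS concentration-response data.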

[13] = Cell Viability - LYMP2-008 (AID 980); conditions: LYMP2-008 lymphoblastoid cell viability, qHTS; series mostly up to 92.2 µM; further: on the % scale 0 is the no-effect control and ±100 the full control effect; nearly all actives have a fitted effect of over 60% in size
Procedure, shortened: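 Acute cytotoxicity is scored as concentration-dependent loss of cellular ATP in a human lymphoblastoid line after 24 hr treatment at 37 C. ATP is quantified by luciferase luminescence.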

[14] = Cell Viability - LYMP2-012 (AID 982); conditions: LYMP2-012 lymphoblastoid cell viability qHTS; series mostly up to 92.2 µM;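 further: cellular ATP by luciferase luminescence where a drop means cytotoxicity; cells exposed to compound for one day before reading; 0% = DMSO only and full loss = 92 µM tetraoctylammonium bromide; nearly all actives have a fitted effect of over 55% in size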
[15] = Cell Viability - LYMP2-020 (AID 986); conditions: series mostly up to 92.2 µM;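 further: plate controls were DMSO only for no effect and tetraoctylammonium bromide at 92 µM for full effect; nearly all actives have a fitted effect of over 55% in size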
Procedure, shortened: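 Acute cytotoxicity in a human lymphoblastoid line is scored as a concentration-dependent fall in cellular ATP after 24 hr at 37 C in complete medium. The positive control is tetraoctylammonium bromide, and potency is given as Hill-fit AC50.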

[16] = Cell Viability - LYMP2-022 (AID 987); conditions: LYMP2-022 lymphoblastoid cell viability; series mostly up to 92.2 µM
Procedure, shortened: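 Acute toxicity in a human lymphoblastoid line is scored as decreased intracellular ATP after 24 hr compound treatment at 37 C. ATP is measured by CellTiter-Glo luminescence; curves are fitted with the Hill equation to give AC50.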

[17] = Cell Viability - LYMP2-024 (AID 988); conditions: LYMP2-024 lymphoblastoid cell viability; series mostly up to 92.2 µM;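 further: plate controls were DMSO only for no effect and 92 µM tetraoctylammonium bromide for full effect; nearly all actives have a fitted effect of over 60% in size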
Procedure, shortened: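 Acute toxicity is measured as concentration-dependent loss of intracellular ATP in a human lymphoblastoid line treated 24 hours at 37 C. Luciferase luminescence quantifies ATP; AC50 values come from standard Hill-equation modelling.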

[18] = Cell Viability - LYMP1-002 - Assay at 40 hr (AID 994); conditions: LYMP1-002 lymphoblastoid cell viability; series mostly up to 92.2 µM
Procedure, shortened: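 Viability in the human lymphoblastoid line was measured as intracellular ATP via CellTiter-Glo after 40 hr compound exposure. Tetraoctylammonium bromide served as positive control.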

[19] = qHTS assay for small molecule antagonists of retinoid X receptor alpha signaling (AID 588546); conditions: HEK293T RXRa-UAS-bla, beta-lactamase ratio, antagonist mode; measured here: W530 green channel, cytotoxicity proxy;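 further: cells stimulated with 9-cis-retinoic acid as agonist; on the % scale 0 is the no-effect control and ±100 the full control effect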
Procedure, shortened: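 Beta-lactamase reporter inhibition, read as CCF4 fluorescence ratio (ex 405, em 460/530 nm) after 2 h at RT. HEK293T UAS-bla cells, 2500/well, were stimulated with 9-cis-RA at 500 or 100 nM final alongside test compound for 18 h at 37 C.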

[20] = qHTS assay for environmental chemicals that activate the Aryl hydrocarbon Receptor (AhR) signaling pathway (AID 651777); conditions: 1A2-DRE human hepatoma cells, luciferase, 24 h; activation: stronger effect = higher value; further: % of control where 0% means no effect; nearly all actives have a fitted effect of over 15% in size
Procedure, shortened: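 Human hepatoma 1A2-DRE cells stably carrying a DRE/CYP1A2 promoter–luciferase reporter, 1,200 cells/well, exposed to compound 24 hr at 37 C. Luciferase read by One-Glo luminescence after 30 min at room temperature; increased signal marks AhR activation.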

O=C(O)c1ccc([N+](=O)[O-])cc1
active: caspase-3 activation [4] 85.2%
-8.75% and -3.59%: max response [19]
inactive: Potency [1] > 92 µM | Potency [2] > 92 µM | Potency [3] | Potency [5] | outcome [6] | Potency [7] | Potency [8] | Potency [9] | Potency [10] | Potency [11] | Potency [12] | Potency [13] | Potency [14] | Potency [15] | Potency [16] | Potency [17] | Potency [18] | activation [20] 0.333% and 2.14%

CCCCCCCCC1CO1 (stereo not given)
-6.6%: max response [19]
inactive: Potency [1] > 92 µM | Potency [2] > 92 µM | Potency [3] | Potency [4] | Potency [5] | outcome [6] | Potency [7] | Potency [8] | Potency [9] | Potency [10] | Potency [11] | Potency [12] | Potency [13] | Potency [14] | Potency [15] | Potency [16] | Potency [17] | Potency [18] | activation [20] 0.826%

CC(C)OCC1CO1 (stereo not given)
-11.4%: max response [19]
inactive: Potency [1] > 92 µM | Potency [2] > 92 µM | Potency [3] | Potency [4] | Potency [5] | outcome [6] | Potency [7] | Potency [8] | Potency [9] | Potency [10] | Potency [11] | Potency [12] | Potency [13] | Potency [14] | Potency [15] | Potency [16] | Potency [17] | Potency [18] | activation [20] 0.457%

O=CC(=O)c1ccccc1
-7.19%: max response [19]
inactive: Potency [1] > 92 µM | Potency [2] > 92 µM | Potency [3] | Potency [4] | Potency [5] | outcome [6] | Potency [7] | Potency [8] | Potency [9] | Potency [10] | Potency [14] | Potency [15] | Potency [18] | activation [20] 0.568%
